Active and inactive are the calls of the source. Unless noted, how the calls were made is not given here.
Experiments:
[1] = A549 cell viability effects, profiling panel, calcein-AM fluorescence, 48 h, basal (AID 1162); conditions: higher = more signal; further: test concentration not given here
[2] = adipocyte viability effects, profiling panel, cell-based, 3T3-L1 adipocytes, calcein-AM fluorescence, 48 h, basal (AID 1163); conditions: 3T3-L1 adipocytes viability, higher = more signal; further: test concentration not given here
[3] = HepG2 cell viability effects, profiling panel, calcein-AM fluorescence, 48 h, basal (AID 1164); conditions: higher = more signal; further: test concentration not given here
[4] = MM1S cell viability effects, profiling panel, calcein-AM fluorescence, 48 h, basal (AID 1165); conditions: higher = more signal;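 further: viability of MM1S multiple myeloma cells under basal unstimulated conditions; test concentration not given here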
[5] = basal RPMI8226 viability, no added stimulus, profiling panel, cell-based, calcein-AM fluorescence, 48 h, PK04 Diversity Set (AID 1166); conditions: RPMI8226 myeloma viability, higher = more signal;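 further: cells grown under basal conditions without added stimulus; test concentration not given here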
[6] = basal HepG2 mitochondrial membrane potential changes, profiling panel, cell-based, JC-1 fluorescence, 24 h, 100 nL compound (AID 1167); conditions: higher = more signal; further: test concentration not given here
[7] = basal 3T3-L1 adipocyte mitochondrial potential changes, profiling panel, cell-based, JC-1 fluorescence, 3T3-L1 adipocytes, 24 h, 100 nL compound (AID 1168); conditions: JC-1 mitochondrial fluorescence, higher = more signal, called active from +8 up or from −8 down; further: test concentration not given here
[8] = basal RPMI8226 mitochondrial membrane potential changes, profiling panel, cell-based, JC-1 fluorescence, 24 h, 100 nL compound (AID 1169); conditions: RPMI8226 myeloma, JC-1 mitochondrial potential fluorescence, higher = more signal; further: test concentration not given here
[9] = basal MM1S mitochondrial membrane potential changes, profiling panel, cell-based, JC-1 fluorescence, 24 h, 100 nL compound (AID 1170); conditions: higher = more signal; further: test concentration not given here
[10] = A549 lung cancer cell viability effects, profiling panel, resazurin fluorescence, 24 h, PK04 Diversity Set (AID 1171); conditions: higher = more signal, called active from +8 up or from −8 down; further: test concentration not given here
[11] = HepG2 liver cancer cell viability effects, profiling panel, resazurin fluorescence, 24 h, PK04 Diversity Set (AID 1172); conditions: higher = more signal; further: test concentration not given here
[12] = basal S. cerevisiae growth modulation, no modifier, primary screen, OD600, strain BY4716, 24 h, basal condition (AID 1173); conditions: OD600, 24 h, higher = more signal, called active from +8 up or from −8 down
[13] = MM1S myeloma cell viability, profiling panel, resazurin fluorescence, basal, 24 h, PK04 Diversity Set (AID 1174); conditions: higher = more signal, called active from +8 up or from −8 down;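 further: MM1S multiple myeloma cell line; test concentration not given here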
[14] = molecular target: Dihydroorotate dehydrogenase (quinone), mitochondrial (Plasmodium falciparum (isolate 3D7)) (UniProt Q08210); test: PfDHODH enzyme inhibitors, primary screen, biochemical, C-terminal His tag, absorbance 600 nm (AID 1175); conditions: DCIP absorbance 600 nm, higher = more signal, called active from +8 up or from −8 down;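 further: recombinant parasite enzyme with a five histidine tag at its C terminus; test concentration not given here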
Chain of Dihydroorotate dehydrogenase (quinone), mitochondrial (Plasmodium falciparum (isolate 3D7)) (Q08210 whole entry, looked up): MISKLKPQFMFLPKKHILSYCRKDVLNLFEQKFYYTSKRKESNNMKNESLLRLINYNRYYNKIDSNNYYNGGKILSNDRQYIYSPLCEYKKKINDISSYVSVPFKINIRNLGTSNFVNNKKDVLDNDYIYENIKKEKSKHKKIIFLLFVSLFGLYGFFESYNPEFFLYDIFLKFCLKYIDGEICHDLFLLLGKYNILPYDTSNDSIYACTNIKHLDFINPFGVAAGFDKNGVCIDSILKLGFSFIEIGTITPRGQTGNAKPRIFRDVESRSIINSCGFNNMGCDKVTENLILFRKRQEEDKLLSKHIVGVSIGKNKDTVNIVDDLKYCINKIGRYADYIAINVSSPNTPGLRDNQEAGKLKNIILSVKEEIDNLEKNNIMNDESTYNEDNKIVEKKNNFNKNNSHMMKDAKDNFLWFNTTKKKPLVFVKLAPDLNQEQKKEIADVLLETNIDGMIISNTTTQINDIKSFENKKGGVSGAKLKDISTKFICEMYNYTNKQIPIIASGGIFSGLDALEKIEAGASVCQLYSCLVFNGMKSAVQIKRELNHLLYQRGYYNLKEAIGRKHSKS

[15] = P. aeruginosa biofilm formation inhibitors, primary screen, strain PAO1, LB-PBS medium, absorbance 600 nm (AID 1176); further: test concentration not given here; conditions: P. aeruginosa PAO1 growth/biofilm, A600, 12 h; higher = more signal
[16] = S. cerevisiae RM11-1a growth modifiers, primary screen, strain RM11-1a, OD600, basal, 24 h (AID 1177); conditions: OD600, 24 h, higher = more signal, called active from +8 up or from −8 down;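 further: cultures grown under basal conditions with no added stressor; test concentration not given here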
[17] = E. coli acrAB mutant growth effects, primary screen, E. coli filamentation inducers, strain DRC39, OD650, 24 h (AID 1178); conditions: higher = more signal, called active from +8 up or from −8 down;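 further: growth measured as culture turbidity by optical density at 650 nm; test concentration not given here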
[18] = E. coli acrAB mutant growth effects, primary screen, E. coli filamentation inducers, strain DRC39, OD650, 48 h (AID 1179);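 further: screen aims at cell division blockers that make cells filament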; conditions: E. coli DRC39 delta-acrAB growth, higher = more signal, called active from +8 up or from −8 down
[19] = RPMI8226 myeloma cell viability, profiling panel, resazurin fluorescence, basal, 24 h, PK04 Diversity Set (AID 1180); conditions: higher = more signal;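 further: RPMI8826 multiple myeloma cell line at 5000 cells per well; test concentration not given here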
[20] = molecular target: E3 ubiquitin-protein ligase XIAP (Homo sapiens) (UniProt P98170); test: XIAP binders, primary screen, biophysical, small-molecule microarray, fluorescence 635 nm (AID 1181); conditions: small-molecule microarray binding, higher = more signal;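 further: score merges 667 nm emission and signal to noise over triplicate slides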
Chain of E3 ubiquitin-protein ligase XIAP (Homo sapiens) (P98170 whole entry, looked up): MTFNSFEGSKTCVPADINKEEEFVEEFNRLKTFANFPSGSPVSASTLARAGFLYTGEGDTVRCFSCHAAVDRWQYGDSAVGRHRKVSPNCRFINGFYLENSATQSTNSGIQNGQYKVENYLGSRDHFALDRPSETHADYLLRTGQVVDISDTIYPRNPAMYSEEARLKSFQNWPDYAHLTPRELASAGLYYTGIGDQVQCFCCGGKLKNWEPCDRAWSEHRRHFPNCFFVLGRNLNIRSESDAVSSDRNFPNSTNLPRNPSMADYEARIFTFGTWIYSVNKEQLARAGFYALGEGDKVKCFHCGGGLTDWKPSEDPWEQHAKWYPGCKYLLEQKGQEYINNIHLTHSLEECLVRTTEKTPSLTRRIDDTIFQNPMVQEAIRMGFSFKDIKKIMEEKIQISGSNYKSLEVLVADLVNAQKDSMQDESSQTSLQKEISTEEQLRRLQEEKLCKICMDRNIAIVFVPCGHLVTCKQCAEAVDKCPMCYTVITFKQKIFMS

Structure (SMILES) | z-score [1] | z-score [2] | z-score [3] | z-score [4] | z-score [5] | z-score [6] | z-score [7] | z-score [8] | z-score [9] | z-score [10] | z-score [11] | z-score [12] | z-score [13] | composite z-score [14] | z-score [15] | z-score [16] | z-score [17] | z-score [18] | z-score [19] | composite z-score [20]
COc1cccc([C@H]2Oc3ccc(OC)cc3C(=NO[C@H](C)c3cn([C@H](CO)Cc4ccccc4)nn3)[C@@H]2O)c1 | -0.16 | 0.131 | -0.489 | -0.0922 | -0.719 | -1.81 | -3.16 (inactive) | -0.0494 | -0.252 | 0.286 (inactive) | -0.26 | 0.723 (inactive) | -0.328 (inactive) | -0.755 (inactive) | 0.417 (inactive) | -1.11 (inactive) | 0.753 (inactive) | 0.571 (inactive) | 0.249 | -0.278
COC(=O)CC=C[C@@H](C)[C@@H](C=NOC[C@@H](O)[C@H]1O[C@@H]2OC(C)(C)O[C@@H]2[C@H]1O)NS(=O)(=O)c1ccc(C)cc1 | -0.234 | 0.531 | 0.104 | -1.57 | -0.34 | 0.153 | 0.158 (inactive) | -0.15 | -0.488 | -0.854 (inactive) | -0.687 | 0.185 (inactive) | -0.502 (inactive) | -0.241 (inactive) | 0.453 (inactive) | 0.0095 (inactive) | -0.336 (inactive) | 0.447 (inactive) | -0.609 | -0.0445
COc1ccc(C#C[C@@H]2C=C[C@H](OC(C)=O)[C@@H](COC(C)=O)O2)cc1 | -0.142 | 0.49 | 0.419 | -3.54 | -2.65 | -1.52 | -0.197 (inactive) | -0.437 | -2.68 | -0.0296 (inactive) | 0.0002 | -1.59 (inactive) | -2.77 (inactive) | -0.531 (inactive) | 0.0372 (inactive) | -0.939 (inactive) | 0.746 (inactive) | 0.348 (inactive) | -1.49 | -0.0801
COc1ccc(O[C@H]2C=C[C@@H](c3ccccc3)O[C@@H]2COC(=O)CCC(C)=NOC[C@@H](O)[C@H]2O[C@@H]3OC(C)(C)O[C@@H]3[C@H]2O)cc1 | 1.11 | -0.519 | 0.26 | 0.152 | -0.0547 | -0.42 | 0.157 (inactive) | -0.299 | -0.199 | 0.138 (inactive) | 0.0784 | -0.727 (inactive) | 0.0383 (inactive) | -1.15 (inactive) | -0.348 (inactive) | 0.28 (inactive) | 1.18 (inactive) | -1.02 (inactive) | 1.04 | -0.0559
O=C(C=Cc1ccc2c(c1)OCO2)c1ccc(F)cc1 | -0.182 | 0.867 | -0.358 | -3.26 | -3.41 | -0.698 | -0.211 (inactive) | -0.811 | -0.286 | 0.275 (inactive) | -0.214 | -10.1 (active) | -0.194 (inactive) | 0.184 (inactive) | -0.245 (inactive) | -0.31 (inactive) | 0.264 (inactive) | -0.423 (inactive) | -0.538 | -0.176
CO[C@@H]1COC(=O)[C@H](CCSC)NC(=O)CC=C[C@@H](C)COC(=O)CCC[C@H]1C | 0.471 | -0.304 | -0.764 | -0.38 | -0.687 | 1.95 | -0.688 (inactive) | -0.194 | -0.0804 | 0.977 (inactive) | 1.09 | -0.509 (inactive) | -0.11 (inactive) | -0.555 (inactive) | -0.892 (inactive) | 0.0665 (inactive) | 0.104 (inactive) | 0.156 (inactive) | 0.53 | 0.871
O=C1C2=CC[C@H]3C(=O)N(c4cccc(Oc5ccccc5)c4)C(=O)[C@H]3[C@H]2[C@H](O)[C@@H]2O[C@H]12 | -1.07 | -0.0208 | -3.98 | -3.09 | -3.84 | -0.778 | -0.298 (inactive) | -1.05 | -3.02 | -1.35 (inactive) | -1.02 | -1.72 (inactive) | -6.54 (inactive) | -1.2 (inactive) | -0.261 (inactive) | -0.0295 (inactive) | -0.392 (inactive) | -0.281 (inactive) | -3.76 | 0.0506
CON=CC[C@@H]1C=C[C@H](OC(C)=O)[C@@H](COC(C)=O)O1 | 0.779 | -0.221 | -0.0589 | -1.09 | -0.0741 | 0.308 | -0.835 (inactive) | -0.589 | -0.0369 | -0.357 (inactive) | -0.144 | -0.0768 (inactive) | 0.0181 (inactive) | -1.1 (inactive) | -0.0903 (inactive) | 0.964 (inactive) | 0.736 (inactive) | -1.17 (inactive) | -0.143 | 0.502
